Data published in the supplement of paper PMC11732987, “Enantioselective OTUD7B fragment discovery through chemoproteomics screening and high-throughput optimisation” (Communications Chemistry, 2025).

Assays:
Assay in all cases: log2 ratio of Biotin-Ahx-Ub-VS probe labelling (fragment/DMSO); higher = less target engagement (more negative = stronger competition), active = hit call of the paper (q ≤ 0.05, log2 ratio ≤ -1)
Conditions in all cases: compound concentration: 200 uM; treatment time: 3 h
[1] = molecular target: USP34 (UniProt Q70CQ2)
Sequence of USP34 (Q70CQ2 whole entry, the tested form may be a part): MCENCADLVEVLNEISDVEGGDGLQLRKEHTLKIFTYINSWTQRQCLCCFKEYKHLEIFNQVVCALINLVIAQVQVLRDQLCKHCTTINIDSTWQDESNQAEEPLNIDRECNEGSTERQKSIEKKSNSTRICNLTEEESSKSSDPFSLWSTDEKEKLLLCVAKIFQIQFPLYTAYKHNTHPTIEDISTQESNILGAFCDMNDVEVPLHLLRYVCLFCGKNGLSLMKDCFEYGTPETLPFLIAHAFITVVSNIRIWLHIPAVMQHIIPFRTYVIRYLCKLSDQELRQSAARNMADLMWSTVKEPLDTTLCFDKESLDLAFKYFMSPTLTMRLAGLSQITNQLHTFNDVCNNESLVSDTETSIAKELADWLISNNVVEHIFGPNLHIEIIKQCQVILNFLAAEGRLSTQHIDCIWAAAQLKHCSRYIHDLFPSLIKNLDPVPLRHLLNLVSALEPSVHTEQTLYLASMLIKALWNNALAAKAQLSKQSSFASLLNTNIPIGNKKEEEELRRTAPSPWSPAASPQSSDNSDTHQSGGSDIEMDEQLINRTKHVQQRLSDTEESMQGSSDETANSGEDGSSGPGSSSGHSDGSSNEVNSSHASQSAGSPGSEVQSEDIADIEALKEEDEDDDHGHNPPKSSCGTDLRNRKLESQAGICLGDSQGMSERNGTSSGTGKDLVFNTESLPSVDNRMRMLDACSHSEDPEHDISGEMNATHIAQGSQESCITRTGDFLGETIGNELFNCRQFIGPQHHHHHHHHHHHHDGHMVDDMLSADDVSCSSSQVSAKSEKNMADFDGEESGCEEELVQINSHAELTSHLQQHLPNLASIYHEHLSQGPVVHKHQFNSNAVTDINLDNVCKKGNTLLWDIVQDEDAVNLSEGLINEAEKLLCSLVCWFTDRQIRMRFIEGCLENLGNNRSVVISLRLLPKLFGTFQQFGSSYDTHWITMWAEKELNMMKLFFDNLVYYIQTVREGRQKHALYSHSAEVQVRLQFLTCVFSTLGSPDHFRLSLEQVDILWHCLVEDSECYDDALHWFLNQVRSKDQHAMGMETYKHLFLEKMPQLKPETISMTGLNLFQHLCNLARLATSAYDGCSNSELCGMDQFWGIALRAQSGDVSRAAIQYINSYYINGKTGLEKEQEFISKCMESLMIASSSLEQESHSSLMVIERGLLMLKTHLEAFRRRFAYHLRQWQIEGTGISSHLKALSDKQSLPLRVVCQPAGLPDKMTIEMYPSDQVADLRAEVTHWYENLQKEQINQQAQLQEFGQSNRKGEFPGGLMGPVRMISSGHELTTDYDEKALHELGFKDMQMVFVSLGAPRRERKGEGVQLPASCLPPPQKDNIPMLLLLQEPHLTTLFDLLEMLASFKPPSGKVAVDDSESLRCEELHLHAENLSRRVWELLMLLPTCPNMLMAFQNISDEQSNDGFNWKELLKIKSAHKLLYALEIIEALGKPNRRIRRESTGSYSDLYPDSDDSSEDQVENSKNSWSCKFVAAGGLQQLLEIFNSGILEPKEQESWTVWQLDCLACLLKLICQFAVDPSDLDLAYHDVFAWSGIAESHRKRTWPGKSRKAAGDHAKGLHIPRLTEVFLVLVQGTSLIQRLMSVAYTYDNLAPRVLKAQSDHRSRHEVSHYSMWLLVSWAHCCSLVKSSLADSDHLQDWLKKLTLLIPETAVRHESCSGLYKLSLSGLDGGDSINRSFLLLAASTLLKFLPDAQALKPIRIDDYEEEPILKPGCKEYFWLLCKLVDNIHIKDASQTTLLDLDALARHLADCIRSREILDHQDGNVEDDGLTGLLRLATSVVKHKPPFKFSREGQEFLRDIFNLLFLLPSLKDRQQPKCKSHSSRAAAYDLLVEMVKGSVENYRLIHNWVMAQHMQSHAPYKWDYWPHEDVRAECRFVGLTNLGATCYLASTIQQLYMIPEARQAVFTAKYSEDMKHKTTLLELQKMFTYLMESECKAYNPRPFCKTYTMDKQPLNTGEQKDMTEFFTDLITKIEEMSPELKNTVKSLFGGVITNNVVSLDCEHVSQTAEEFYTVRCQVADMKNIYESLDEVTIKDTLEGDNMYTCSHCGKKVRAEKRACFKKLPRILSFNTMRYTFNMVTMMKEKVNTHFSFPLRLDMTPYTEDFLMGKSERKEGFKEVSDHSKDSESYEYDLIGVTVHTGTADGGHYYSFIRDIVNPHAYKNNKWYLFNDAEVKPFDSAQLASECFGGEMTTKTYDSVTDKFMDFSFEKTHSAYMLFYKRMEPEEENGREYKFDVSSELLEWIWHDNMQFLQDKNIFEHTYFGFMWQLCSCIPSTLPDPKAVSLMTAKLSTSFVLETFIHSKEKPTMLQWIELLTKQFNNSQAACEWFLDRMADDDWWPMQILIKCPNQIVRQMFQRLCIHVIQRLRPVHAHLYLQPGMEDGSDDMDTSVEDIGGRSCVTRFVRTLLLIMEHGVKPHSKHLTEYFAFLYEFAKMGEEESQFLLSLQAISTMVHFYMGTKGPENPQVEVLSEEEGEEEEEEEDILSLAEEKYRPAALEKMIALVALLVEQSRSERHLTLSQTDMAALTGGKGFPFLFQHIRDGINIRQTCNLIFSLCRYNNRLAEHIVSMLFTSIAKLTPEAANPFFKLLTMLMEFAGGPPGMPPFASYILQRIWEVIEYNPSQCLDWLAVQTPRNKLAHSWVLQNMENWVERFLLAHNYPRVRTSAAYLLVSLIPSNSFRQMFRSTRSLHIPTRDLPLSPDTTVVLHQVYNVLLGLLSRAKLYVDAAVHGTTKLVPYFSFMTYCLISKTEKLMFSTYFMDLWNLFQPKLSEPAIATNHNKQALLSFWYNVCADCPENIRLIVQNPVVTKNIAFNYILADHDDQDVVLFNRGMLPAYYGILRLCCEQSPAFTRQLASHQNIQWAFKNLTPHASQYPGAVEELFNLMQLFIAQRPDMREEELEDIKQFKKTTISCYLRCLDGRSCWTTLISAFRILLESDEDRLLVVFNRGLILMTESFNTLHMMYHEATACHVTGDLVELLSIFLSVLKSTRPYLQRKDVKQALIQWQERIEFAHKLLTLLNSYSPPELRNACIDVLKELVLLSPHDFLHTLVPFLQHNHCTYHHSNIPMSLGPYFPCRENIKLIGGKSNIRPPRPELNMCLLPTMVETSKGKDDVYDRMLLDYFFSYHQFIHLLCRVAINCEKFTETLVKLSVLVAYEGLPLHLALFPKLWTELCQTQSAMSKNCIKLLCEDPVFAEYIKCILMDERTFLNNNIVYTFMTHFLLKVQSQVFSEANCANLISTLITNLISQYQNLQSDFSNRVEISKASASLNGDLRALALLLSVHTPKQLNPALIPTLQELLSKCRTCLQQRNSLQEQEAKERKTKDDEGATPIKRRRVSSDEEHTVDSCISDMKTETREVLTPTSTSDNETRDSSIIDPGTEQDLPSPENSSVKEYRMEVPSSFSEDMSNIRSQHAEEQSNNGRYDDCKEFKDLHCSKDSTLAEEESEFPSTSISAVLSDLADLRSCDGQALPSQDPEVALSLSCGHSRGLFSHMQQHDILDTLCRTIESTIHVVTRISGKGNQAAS
How it was run: (§1)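 HEK293T lysate in Tris/CHAPS/IGEPAL buffer with protease inhibitors (495 µg per sample) was given fragment at 200 µM or vehicle for 3 h, in triplicate. It then received Biotin-Ahx-Ub-VS at 0.5 µM final for 1 h. Labelled DUBs were NeutrAvidin-enriched, digested with LysC and trypsin, and run by diaPASEF LC-MS/MS. Values are average log2 fragment/vehicle ratios by unpaired t-test on global-median-normalised Spectronaut quantities of proteins with ≥2 unique peptides.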

[2] = molecular target: T1, USP36 (UniProt Q9P275)
T1 sequence (whole entry): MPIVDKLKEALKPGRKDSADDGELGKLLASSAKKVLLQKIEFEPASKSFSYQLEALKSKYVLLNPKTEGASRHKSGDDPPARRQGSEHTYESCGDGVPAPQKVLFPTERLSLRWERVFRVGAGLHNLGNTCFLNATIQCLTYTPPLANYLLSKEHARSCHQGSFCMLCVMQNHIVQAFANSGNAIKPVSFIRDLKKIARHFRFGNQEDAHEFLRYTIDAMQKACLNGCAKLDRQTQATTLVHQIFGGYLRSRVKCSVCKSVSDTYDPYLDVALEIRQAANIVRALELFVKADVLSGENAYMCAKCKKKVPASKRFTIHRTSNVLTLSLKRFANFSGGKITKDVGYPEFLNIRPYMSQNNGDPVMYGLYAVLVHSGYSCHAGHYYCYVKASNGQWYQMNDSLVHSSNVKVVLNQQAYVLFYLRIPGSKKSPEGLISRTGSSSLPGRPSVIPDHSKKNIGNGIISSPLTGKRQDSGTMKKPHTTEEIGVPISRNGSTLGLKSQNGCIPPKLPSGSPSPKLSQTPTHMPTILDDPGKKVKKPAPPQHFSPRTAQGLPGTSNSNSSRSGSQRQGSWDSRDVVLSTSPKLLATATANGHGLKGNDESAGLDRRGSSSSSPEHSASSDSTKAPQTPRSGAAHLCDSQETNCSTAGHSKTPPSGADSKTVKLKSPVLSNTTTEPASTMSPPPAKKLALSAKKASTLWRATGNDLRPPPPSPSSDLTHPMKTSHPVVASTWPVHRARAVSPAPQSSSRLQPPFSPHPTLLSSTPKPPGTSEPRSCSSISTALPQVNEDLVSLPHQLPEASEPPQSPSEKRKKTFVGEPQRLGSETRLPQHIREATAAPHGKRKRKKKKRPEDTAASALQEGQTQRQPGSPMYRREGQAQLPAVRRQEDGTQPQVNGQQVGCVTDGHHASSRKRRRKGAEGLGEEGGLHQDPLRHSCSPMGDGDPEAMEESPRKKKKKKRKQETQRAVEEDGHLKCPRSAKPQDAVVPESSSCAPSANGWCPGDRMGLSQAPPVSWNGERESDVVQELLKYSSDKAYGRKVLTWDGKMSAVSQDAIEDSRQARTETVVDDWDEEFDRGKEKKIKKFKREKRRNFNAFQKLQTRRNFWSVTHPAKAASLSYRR
How it was run: as §1

[3] = molecular target: T2, USP38 (UniProt Q8NB14)
T2 sequence (whole entry): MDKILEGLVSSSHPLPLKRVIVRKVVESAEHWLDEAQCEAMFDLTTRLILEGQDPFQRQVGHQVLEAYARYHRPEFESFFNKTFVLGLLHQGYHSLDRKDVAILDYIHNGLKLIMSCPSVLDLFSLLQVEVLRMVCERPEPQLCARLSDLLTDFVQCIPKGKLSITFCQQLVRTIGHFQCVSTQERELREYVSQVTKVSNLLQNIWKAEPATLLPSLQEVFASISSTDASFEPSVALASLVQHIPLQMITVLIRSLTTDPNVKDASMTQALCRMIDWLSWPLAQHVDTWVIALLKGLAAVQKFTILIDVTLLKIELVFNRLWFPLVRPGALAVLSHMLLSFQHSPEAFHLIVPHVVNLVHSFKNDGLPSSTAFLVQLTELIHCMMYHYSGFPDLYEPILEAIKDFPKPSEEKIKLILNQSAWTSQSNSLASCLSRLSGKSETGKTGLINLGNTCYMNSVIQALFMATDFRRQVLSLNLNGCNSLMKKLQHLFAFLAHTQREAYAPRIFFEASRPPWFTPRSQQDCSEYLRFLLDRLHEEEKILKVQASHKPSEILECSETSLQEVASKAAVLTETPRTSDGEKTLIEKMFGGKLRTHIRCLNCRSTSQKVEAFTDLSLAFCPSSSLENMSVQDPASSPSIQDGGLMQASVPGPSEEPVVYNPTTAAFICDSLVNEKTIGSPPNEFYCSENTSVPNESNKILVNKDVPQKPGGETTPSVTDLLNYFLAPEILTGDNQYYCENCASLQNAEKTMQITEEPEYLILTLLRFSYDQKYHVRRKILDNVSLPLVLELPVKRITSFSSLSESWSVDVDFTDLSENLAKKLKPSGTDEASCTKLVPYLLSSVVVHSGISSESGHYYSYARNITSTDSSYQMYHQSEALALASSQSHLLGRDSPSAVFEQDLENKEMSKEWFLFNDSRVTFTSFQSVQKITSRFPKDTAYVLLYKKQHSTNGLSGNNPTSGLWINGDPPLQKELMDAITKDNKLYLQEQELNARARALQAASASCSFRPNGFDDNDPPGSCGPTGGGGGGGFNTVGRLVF
How it was run: as §1

[4] = molecular target: T3, USP39 (UniProt Q53GS9)
T3 sequence (whole entry): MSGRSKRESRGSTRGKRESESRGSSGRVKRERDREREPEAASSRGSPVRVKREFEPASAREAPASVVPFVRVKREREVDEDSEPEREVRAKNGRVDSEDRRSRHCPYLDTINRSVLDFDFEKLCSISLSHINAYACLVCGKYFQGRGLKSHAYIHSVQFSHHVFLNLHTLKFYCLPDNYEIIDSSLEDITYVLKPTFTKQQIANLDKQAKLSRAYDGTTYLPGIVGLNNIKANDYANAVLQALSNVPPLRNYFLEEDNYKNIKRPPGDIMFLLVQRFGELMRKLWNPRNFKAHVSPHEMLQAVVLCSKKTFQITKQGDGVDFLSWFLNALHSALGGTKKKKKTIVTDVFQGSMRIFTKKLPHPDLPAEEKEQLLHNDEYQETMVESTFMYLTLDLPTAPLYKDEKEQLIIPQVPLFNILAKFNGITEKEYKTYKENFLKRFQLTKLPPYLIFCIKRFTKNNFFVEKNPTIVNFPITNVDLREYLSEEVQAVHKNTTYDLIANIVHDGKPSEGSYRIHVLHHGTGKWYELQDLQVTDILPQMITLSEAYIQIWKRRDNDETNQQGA
How it was run: as §1

[5] = molecular target: T4, USP4 (UniProt Q13107)
T4 sequence (whole entry): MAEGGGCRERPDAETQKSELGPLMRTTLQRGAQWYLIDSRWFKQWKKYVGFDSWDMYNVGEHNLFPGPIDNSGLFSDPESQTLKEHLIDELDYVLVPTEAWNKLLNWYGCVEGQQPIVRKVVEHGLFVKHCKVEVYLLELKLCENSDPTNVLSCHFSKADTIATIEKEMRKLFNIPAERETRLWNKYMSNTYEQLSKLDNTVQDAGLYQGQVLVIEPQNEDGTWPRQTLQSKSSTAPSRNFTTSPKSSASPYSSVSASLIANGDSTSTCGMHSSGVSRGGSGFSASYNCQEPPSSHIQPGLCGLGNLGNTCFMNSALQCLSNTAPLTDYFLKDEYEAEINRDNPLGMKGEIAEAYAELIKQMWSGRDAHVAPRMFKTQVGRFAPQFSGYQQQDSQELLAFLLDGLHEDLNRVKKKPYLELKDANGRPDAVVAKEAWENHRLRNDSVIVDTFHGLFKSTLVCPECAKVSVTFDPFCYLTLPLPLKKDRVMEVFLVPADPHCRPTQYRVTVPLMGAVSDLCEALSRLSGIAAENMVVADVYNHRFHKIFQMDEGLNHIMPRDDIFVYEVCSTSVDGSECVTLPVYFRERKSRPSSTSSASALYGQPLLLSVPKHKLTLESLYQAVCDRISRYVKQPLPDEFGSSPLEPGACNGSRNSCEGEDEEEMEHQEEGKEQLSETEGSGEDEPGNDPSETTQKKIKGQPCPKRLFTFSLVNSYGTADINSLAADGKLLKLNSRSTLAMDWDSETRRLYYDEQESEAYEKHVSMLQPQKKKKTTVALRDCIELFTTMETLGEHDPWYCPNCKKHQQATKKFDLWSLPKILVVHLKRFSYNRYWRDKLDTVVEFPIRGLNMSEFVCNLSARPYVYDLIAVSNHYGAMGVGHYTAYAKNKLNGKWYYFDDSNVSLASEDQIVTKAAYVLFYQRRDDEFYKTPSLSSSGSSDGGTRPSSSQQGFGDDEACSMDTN
How it was run: as §1

Measured: log2 ratio of Biotin-Ahx-Ub-VS probe labelling

O=C(CCl)Nc1cc2c(cc1Cl)OCCCO2
inactive: [1] 0.0191 | [2] -0.11 | [3] 0.0869 | [4] 0.0922 | [5] 0.154
